Among the test systems are SK-MEL-2 melanoma; EKVX NSCLC; SN12C renal; UO-31 renal; TK-10 renal; ACHN renal; CAKI-1 renal; A498 renal; CCRF-CEM leukemia; MOLT-4 leukemia; SR leukemia; OVCAR-8 ovarian; OVCAR-5 ovarian; OVCAR-4 ovarian; SK-OV-3 ovarian; IGROV1 ovarian; OVCAR-3 ovarian; HS 578T breast; NCI/ADR-RES ovarian.
Common to all, as to assay: NCI-60 one-dose screen, 48 h (100 = growth as untreated, 0 = no growth, -100 = all killed)
Common to all, as to settings: 10 µM unless noted

About 83,000 compounds went through this panel and 20% of them were active in at least one assay; those are over-represented in the sample as a whole.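 Assay: single dose, 48 h. Readout: percent growth (0 = no net growth; negative = cell death). Active: <10.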 A number with no mark means an inactive call. Active and inactive are the calls of the source.

Turning to `CC1=C(SCCC(=O)OC(C[Se]C2=C(C)C(=O)c3ccccc3C2=O)C(=O)NC(C)(C)C)C(=O)c2ccccc2C1=O` (configuration not stated), the growth in the assay on SK-MEL-2 melanoma is 2.5% (active); in the assay on EKVX NSCLC, -71.2% (active); in the assay with SN12C renal, -64.4% (active); in the assay with UO-31 renal, -41.2% (active); in the assay on TK-10 renal it was -94.3% (active); in the assay on ACHN renal it was -78.3% (active). Also, the growth with CAKI-1 renal is -56.4% (active); in the assay on A498 renal, -40.6% (active); with CCRF-CEM leukemia, -23% (active); with MOLT-4 leukemia, 13.1%; with SR leukemia it was 18.7%; with OVCAR-8 ovarian it was -79.4% (active). In addition, the growth with OVCAR-5 ovarian is -68.9% (active); with OVCAR-4 ovarian it was -91.5% (active); in the assay with SK-OV-3 ovarian, -100% (active); in the assay on IGROV1 ovarian, -27.9% (active); in the assay with OVCAR-3 ovarian, -97.6% (active); with HS 578T breast, -21.3% (active). Besides, the growth in the assay on NCI/ADR-RES ovarian was -68.6% (active).
For `Nc1nc2ccccc2c2c(=O)c3cc(F)ccc3sc12`, the growth is 110% in the assay with SK-MEL-2 melanoma; 91.5% with EKVX NSCLC; 101% in the assay with SN12C renal; 91.3% in the assay on UO-31 renal; 110% in the assay on TK-10 renal; 101% in the assay with ACHN renal. The growth with CAKI-1 renal is 107%; in the assay with A498 renal it was 89.7%; in the assay with CCRF-CEM leukemia, 105%; with MOLT-4 leukemia, 101%; in the assay with SR leukemia, 101%; in the assay with OVCAR-8 ovarian, 106%. Further, the growth in the assay on OVCAR-5 ovarian was 102%; with OVCAR-4 ovarian, 101%; in the assay on SK-OV-3 ovarian it was 108%; in the assay on IGROV1 ovarian, 103%; with OVCAR-3 ovarian, 113%; with HS 578T breast it was 101%. For the same compound, the growth with NCI/ADR-RES ovarian is 97.5%.
With `COc1ccc(C2NC(=O)C(C#N)c3c2sc2c(F)cccc32)c(OC)c1` (configuration not stated), the growth in the assay on SK-MEL-2 melanoma was 65.1%; in the assay on EKVX NSCLC, 79.8%; with SN12C renal, 73.8%; with UO-31 renal, 34%; in the assay with TK-10 renal, 90.1%; with ACHN renal, 37.5%. The growth with CAKI-1 renal is 21.4%; in the assay with A498 renal, 25.2%; with CCRF-CEM leukemia it was 71.9%; in the assay on MOLT-4 leukemia, 71.4%; in the assay on SR leukemia it was 13.9%; in the assay on OVCAR-8 ovarian it was 62.3%. For the same compound, the growth was 98.9% in the assay on OVCAR-5 ovarian; 53.7% with OVCAR-4 ovarian; 50.8% with SK-OV-3 ovarian; 52.7% in the assay with IGROV1 ovarian; 13.8% in the assay on OVCAR-3 ovarian; 21.4% with HS 578T breast. In addition, the growth in the assay with NCI/ADR-RES ovarian was 16.7%.
`CCc1cccc2c3c(sc12)C(c1ccc(Cl)cc1)C(C#N)=C(N)O3` (configuration not stated): the growth in the assay on SK-MEL-2 melanoma was 40.2%; in the assay on EKVX NSCLC, 48.2%; in the assay with SN12C renal, 38.3%; in the assay with UO-31 renal, 38.2%; with TK-10 renal, 69%; in the assay on ACHN renal it was 33.7%. Also, the growth in the assay on CAKI-1 renal is 3.05% (active); in the assay with A498 renal, 10.8%; in the assay with CCRF-CEM leukemia it was 5.24% (active); with MOLT-4 leukemia, 12.2%; in the assay with SR leukemia, 13.6%; in the assay on OVCAR-8 ovarian it was 29.4%. Also, the growth is 24.6% with OVCAR-5 ovarian; 75.2% in the assay with OVCAR-4 ovarian; 58.3% with SK-OV-3 ovarian; 30.2% with IGROV1 ovarian; 2.19% (active) in the assay with OVCAR-3 ovarian; 4.92% (active) in the assay with HS 578T breast. Further, the growth in the assay with NCI/ADR-RES ovarian is 19.2%.
Consider `Cc1cccc2c1S/C(=C/c1ccc([N+](=O)[O-])cc1)C2=O`, for which the growth in the assay with SK-MEL-2 melanoma was 103%; in the assay with EKVX NSCLC it was 103%; in the assay on SN12C renal it was 98.8%; in the assay with UO-31 renal it was 80.4%; with TK-10 renal, 166%; in the assay on ACHN renal, 102%. Besides, the growth in the assay on CAKI-1 renal was 90.6%; with A498 renal it was 59.8%; in the assay with CCRF-CEM leukemia it was 101%; in the assay with MOLT-4 leukemia, 94.5%; in the assay on SR leukemia, 86.8%; in the assay with OVCAR-8 ovarian, 105%. Besides, the growth was 41.3% with OVCAR-5 ovarian; 112% in the assay with OVCAR-4 ovarian; 88.2% in the assay on SK-OV-3 ovarian; 82.7% with IGROV1 ovarian; 105% in the assay on OVCAR-3 ovarian; 99.7% in the assay on HS 578T breast. Moreover, in the assay with NCI/ADR-RES ovarian, the growth is 110%.
Consider `O=c1c2cc(F)ccc2sc2c(N3CCCCC3)nc3ccccc3c12`, for which the growth was 115% in the assay on SK-MEL-2 melanoma; 103% with EKVX NSCLC; 99.1% with SN12C renal; 78.8% in the assay with UO-31 renal; 109% in the assay on TK-10 renal; 102% in the assay on ACHN renal. Further, the growth in the assay on CAKI-1 renal is 101%; in the assay on A498 renal, 64.6%; with CCRF-CEM leukemia, 110%; in the assay on MOLT-4 leukemia it was 111%; with SR leukemia it was 121%; in the assay with OVCAR-8 ovarian, 99.6%. Also, the growth with OVCAR-5 ovarian was 98.4%; with OVCAR-4 ovarian, 116%; in the assay on SK-OV-3 ovarian it was 103%; with IGROV1 ovarian, 101%; in the assay with OVCAR-3 ovarian, 110%; with HS 578T breast, 105%. Further, the growth in the assay on NCI/ADR-RES ovarian is 101%.
For `CCCCCCn1c(-c2ccc(C(=O)O/N=C(\N)c3ccc4ccccc4c3)cc2)nc(-c2ccccc2)c1-c1ccccc1`, the growth was 88.6% in the assay on SK-MEL-2 melanoma; 18% in the assay with EKVX NSCLC; 45.6% in the assay with SN12C renal; -85.4% (active) with UO-31 renal; 47.4% in the assay with TK-10 renal; 0.0407% (active) in the assay with ACHN renal. Besides, the growth was 33.9% in the assay on CAKI-1 renal; 51.4% in the assay with A498 renal; 18.5% in the assay with CCRF-CEM leukemia; 41.2% in the assay with MOLT-4 leukemia; -37.7% (active) in the assay with SR leukemia; 64.6% in the assay with OVCAR-8 ovarian. The growth with OVCAR-5 ovarian was 71.6%; with OVCAR-4 ovarian it was 56.8%; in the assay on SK-OV-3 ovarian, 91%; with IGROV1 ovarian, -48.3% (active); in the assay with OVCAR-3 ovarian, 74.8%; with HS 578T breast, 46.8%. In addition, in the assay on NCI/ADR-RES ovarian, the growth was 3.92% (active).
Regarding `COc1ccc(-c2[nH]c3ccc(OC)cc3c2/C=C(\C#N)S(=O)(=O)c2ccccc2)cc1`, the growth in the assay on SK-MEL-2 melanoma is 82.6%; in the assay on EKVX NSCLC, 36.8%; in the assay with SN12C renal, 44.4%; in the assay on UO-31 renal, 42.2%; in the assay with TK-10 renal it was 45.7%; with ACHN renal, 41.4%. The growth in the assay on CAKI-1 renal was 74.5%; with A498 renal, -5.52% (active); in the assay on CCRF-CEM leukemia, 2.56% (active); in the assay with MOLT-4 leukemia it was 17.6%; with SR leukemia it was 28.1%; with OVCAR-8 ovarian, 42.2%. The growth in the assay on OVCAR-5 ovarian was 63.3%; in the assay with OVCAR-4 ovarian it was -20.8% (active); in the assay with SK-OV-3 ovarian it was 31.9%; with IGROV1 ovarian it was 48.6%; with OVCAR-3 ovarian, -1.23% (active); in the assay on HS 578T breast, 13.4%. Moreover, in the assay on NCI/ADR-RES ovarian, the growth was 14.3%.

The values are drawn from PubChem BioAssay (NCI).
